Laboratory results reported in PubChem BioAssay (NCATS).
Inconclusive results are not listed. Calls of active or inactive are those of the source. Calls follow the shape of the dose curve; as a rule, active = well fitted cell-killing curve with a large enough effect; inconclusive = small, poorly fitted or top-dose-only effect, or effect the other way; inactive = no such curve, though single readings can be large or run the other way. Residues, ends and D or L forms follow the SMILES beside them. *: point of attachment. Cbz = O=C(OCc1ccccc1)*

Columns and labels:
[1] = Quantitative High-Throughput drug screen in 47 multiple myeloma cell lines against the NCATS MIPE library collection: OCIMY1_PLB cell viability assay (AID 1918979); also: nearly all actives have a fitted effect of over 35% in size;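 as to viability: 100% = DMSO-only wells and 0% = cell-free media-only wells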
Procedure, shortened: (§1)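 ATP-based luminescence (CellTiter-Glo, 5 min RT incubation) quantified surviving cells following two days' treatment with MIPE 4.0 agents at 37 °C, 5% CO2.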

[2] = Quantitative High-Throughput drug screen in 47 multiple myeloma cell lines against the NCATS MIPE library collection: MM1R_ATCC cell viability assay (AID 1918981); also: nearly all actives have a fitted effect of over 35% in size
Procedure, shortened: as §1

[3] = Quantitative High-Throughput drug screen in 47 multiple myeloma cell lines against the NCATS MIPE library collection: LP1_DSMZ cell viability assay (AID 1918982); also: nearly all actives have a fitted effect of over 35% in size
Procedure, shortened: as §1

[4] = Quantitative High-Throughput drug screen in 47 multiple myeloma cell lines against the NCATS MIPE library collection: KMS28PE_JCRB cell viability assay (AID 1918983); also: nearly all actives have a fitted effect of over 35% in size
Procedure, shortened: as §1

[5] = Quantitative High-Throughput drug screen in 47 multiple myeloma cell lines against the NCATS MIPE library collection: L363_DSMZ cell viability assay (AID 1918984); also: nearly all actives have a fitted effect of over 40% in size
Procedure, shortened: as §1

[6] = Quantitative High-Throughput drug screen in 47 multiple myeloma cell lines against the NCATS MIPE library collection: OCIMY7_PLB cell viability assay (AID 1918987); conditions: OCI-MY7 myeloma viability, CellTiter-Glo ATP, 48 h; viability (% of DMSO): at 45.8 µM (top of the series); also: nearly all actives have a fitted effect of over 65% in size
Procedure, shortened: as §1

[7] = Quantitative High-Throughput drug screen in 47 multiple myeloma cell lines against the NCATS MIPE library collection: OCIMY5_PLB cell viability assay (AID 1918988); also: nearly all actives have a fitted effect of over 65% in size
Procedure, shortened: as §1

[8] = Quantitative High-Throughput drug screen in 47 multiple myeloma cell lines against the NCATS MIPE library collection: OPM1_PLB cell viability assay (AID 1918989); also: nearly all actives have a fitted effect of over 40% in size
Procedure, shortened: as §1

[9] = Quantitative High-Throughput drug screen in 47 multiple myeloma cell lines against the NCATS MIPE library collection: SKMM1_PLB cell viability assay (AID 1919863); conditions: SKMM1 myeloma viability, CellTiter-Glo ATP, 48 h; viability: hits give low values; also: nearly all actives have a fitted effect of over 35% in size
Procedure, shortened: as §1

[10] = Quantitative High-Throughput drug screen in 47 multiple myeloma cell lines against the NCATS MIPE library collection: U266_ATCC cell viability assay (AID 1919864); also: nearly all actives have a fitted effect of over 35% in size;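 as to viability (% of DMSO control): 0% = media-only wells without cells and 100% = DMSO-only wells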
Procedure, shortened: as §1

[11] = Quantitative High-Throughput drug screen in 47 multiple myeloma cell lines against the NCATS MIPE library collection: XG6_PLB cell viability assay (AID 1919865); also: nearly all actives have a fitted effect of over 40% in size
Procedure, shortened: as §1

[12] = Quantitative High-Throughput drug screen in 47 multiple myeloma cell lines against the NCATS MIPE library collection: XG1_PLB cell viability assay (AID 1919866); also: nearly all actives have a fitted effect of over 35% in size
Procedure, shortened: as §1

[13] = Quantitative High-Throughput drug screen in 47 multiple myeloma cell lines against the NCATS MIPE library collection: VP6_DJ cell viability assay (AID 1919867); also: nearly all actives have a fitted effect of over 40% in size;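 as to viability (% of DMSO): 100% = DMSO-only wells and 0% = wells with media alone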
Procedure, shortened: as §1

[14] = Quantitative High-Throughput drug screen in 47 multiple myeloma cell lines against the NCATS MIPE library collection: PE2_PLB cell viability assay (AID 1919869); also: nearly all actives have a fitted effect of over 35% in size
Procedure, shortened: as §1

[15] = Quantitative High-Throughput drug screen in 47 multiple myeloma cell lines against the NCATS MIPE library collection: PCM6_Riken cell viability assay (AID 1919870); also: nearly all actives have a fitted effect of over 30% in size
Procedure, shortened: as §1

[16] = Quantitative High-Throughput drug screen in 47 multiple myeloma cell lines against the NCATS MIPE library collection: RPMI8226_ATCC cell viability assay (AID 1919871); also: nearly all actives have a fitted effect of over 30% in size
Procedure, shortened: as §1

[17] = Quantitative High-Throughput drug screen in 47 multiple myeloma cell lines against the NCATS MIPE library collection: OPM2_DSMZ cell viability assay (AID 1919872); also: nearly all actives have a fitted effect of over 30% in size
Procedure, shortened: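 Primary qHTS used for cherry-picking: cells at 500/well, library compounds for 48 h (37C, 5% CO2), luminescent ATP assay.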

[18] = Quantitative High-Throughput drug screen in 47 multiple myeloma cell lines against the NCATS MIPE library collection: MM1S_ATCC cell viability assay (AID 1918980); also: nearly all actives have a fitted effect of over 45% in size
Procedure, shortened: as §1

[19] = Quantitative High-Throughput drug screen in 47 multiple myeloma cell lines against the NCATS MIPE library collection: UTMC2_PLB cell viability assay (AID 1919868); conditions: CellTiter-Glo ATP luminescence, 48 h; viability (% of DMSO control): at 45.8 µM (top of the series); also: nearly all actives have a fitted effect of over 55% in size
Procedure, shortened: as §1

[20] = Quantitative High-Throughput drug screen in 47 multiple myeloma cell lines against the NCATS MIPE library collection: KMS34_JCRB cell viability assay (AID 1918985); also: nearly all actives have a fitted effect of over 40% in size
Procedure, shortened: as §1
Potency is read from the fitted curve at half-maximal effect.

COc1cc(C=CC(=O)CC(=O)C=Cc2ccc(O)c(OC)c2)ccc1O
active: Potency [1] 21.5 µM | Potency [2] 7.62 µM | Potency [3] 30.3 µM | Potency [4] 17.1 µM | Potency [5] 3.03 µM | Potency [6] 2.15 µM | Potency [7] 12.1 µM | Potency [8] 3.82 µM | Potency [9] 15.2 µM | Potency [10] 34 µM | Potency [11] 10.8 µM | Potency [12] 6.79 µM | Potency [13] 9.59 µM | Potency [14] 4.81 µM | Potency [15] 9.59 µM | Potency [16] 30.3 µM | Potency [17] 21.5 µM

O=C(O)c1ccc(Nc2ncc3c(n2)-c2ccc(Cl)cc2C(c2c(F)cccc2F)=NC3)cc1
active: Potency [18] 18.7 µM | Potency [6] 0.209 µM | Potency [8] 5.9 µM | Potency [10] 20.9 µM | Potency [11] 0.662 µM | Potency [12] 0.418 µM | Potency [13] 5.9 µM | Potency [19] 1.66 µM | Potency [15] 16.6 µM | Potency [16] 14.8 µM
inactive: Potency [1]

CC(C)OC(=O)[C@H](C)N[P@](=O)(OC[C@H]1O[C@@H](n2ccc(=O)[nH]c2=O)[C@](C)(F)[C@H]1O)Oc1ccccc1
inactive: Potency [1] | Potency [18] | Potency [3] | Potency [20] | Potency [8] | viability [9] 127% | Potency [10] | Potency [15] | Potency [16]

O=C(c1ccc(F)cc1)N1CCC[C@H](c2nc(-c3ccc(F)cc3)no2)C1
inactive: Potency [1] | Potency [2] | Potency [3] | Potency [4] | Potency [5] | Potency [20] | Potency [8] | Potency [10] | Potency [11] | Potency [12] | Potency [13] | Potency [14] | Potency [15] | Potency [17]

CC[C@H]1OC(=O)[C@H](C)[C@@H](O[C@H]2C[C@@](C)(OC)[C@@H](O)[C@H](C)O2)[C@H](C)[C@@H](O[C@@H]2O[C@H](C)C[C@H](N(C)C)[C@@H]2O)[C@](C)(OC)C[C@@H](C)C(=O)[C@H](C)[C@@H](O)[C@]1(C)O
active: Potency [9] 0.105 µM
inactive: Potency [1] | Potency [2] | Potency [3] | Potency [4] | Potency [5] | Potency [6] | Potency [8] | Potency [11] | Potency [12] | Potency [13] | Potency [14] | Potency [15] | Potency [16] | Potency [17]

CC(=O)ON=C1C(c2c(O)[nH]c3cc(Br)ccc23)=Nc2ccccc21
active: Potency [1] 26.4 µM | Potency [2] 16.6 µM | Potency [3] 11.8 µM | Potency [4] 20.9 µM | Potency [5] 3.72 µM | Potency [7] 9.35 µM | Potency [8] 3.72 µM | Potency [9] 18.7 µM | Potency [10] 14.8 µM | Potency [11] 1.32 µM | Potency [13] 2.64 µM | Potency [14] 4.69 µM | Potency [15] 2.96 µM | Potency [16] 16.6 µM | Potency [17] 18.7 µM

Cn1cc(C[C@@H](N)C(=O)O)c2ccccc21
inactive: Potency [1] | Potency [18] | Potency [7] | Potency [8] | Potency [12] | Potency [14] | Potency [16] | Potency [17]
active: Potency [20] 4.57 µM | Potency [9] 7.24 µM

CC(C)(N)c1ccc(-c2nc3ccccc3nc2-c2ccccc2)cc1
active: Potency [1] 23.5 µM | Potency [2] 26.4 µM | Potency [3] 18.7 µM | Potency [4] 18.7 µM | Potency [5] 3.32 µM | Potency [6] 7.43 µM | Potency [7] 23.5 µM | Potency [8] 5.9 µM | Potency [10] 23.5 µM | Potency [11] 5.9 µM | Potency [12] 7.43 µM | Potency [13] 7.43 µM | Potency [14] 10.5 µM | Potency [15] 10.5 µM

CCNC(=O)c1cc2c(-c3cc(OCCN4CCCC4)c(Cl)cc3Cl)nc(N)nc2s1
active: Potency [1] 3.32 µM | Potency [18] 1.66 µM | Potency [4] 1.87 µM | Potency [5] 0.418 µM | Potency [20] 1.32 µM | Potency [7] 0.743 µM | Potency [8] 0.833 µM | Potency [9] 2.35 µM | Potency [10] 1.05 µM | Potency [11] 1.66 µM | Potency [12] 0.833 µM | Potency [19] 1.48 µM | Potency [14] 1.66 µM | Potency [15] 0.743 µM | Potency [16] 1.18 µM | Potency [17] 2.96 µM

CCCc1nc(C(C)(C)O)c(C(=O)O)n1Cc1ccc(-c2ccccc2-c2nn[nH]n2)cc1
inactive: Potency [1] | Potency [2] | Potency [3] | Potency [4] | Potency [5] | Potency [20] | viability [9] 131% | Potency [11] | Potency [14] | Potency [15] | Potency [16] | Potency [17]

CC(C)C[C@@H](C=O)NC(=O)[C@H](CC(C)C)NC(=O)[C@H](CC(C)C)NC(=O)OCc1ccccc1 (Cbz-Leu-Leu-Leu-aldehyde)
active: Potency [1] 0.332 µM | Potency [2] 0.332 µM | Potency [3] 0.662 µM | Potency [4] 0.209 µM | Potency [5] 0.118 µM | Potency [20] 0.235 µM | Potency [6] 0.296 µM | Potency [7] 0.372 µM | Potency [8] 0.296 µM | Potency [9] 1.18 µM | Potency [10] 0.166 µM | Potency [11] 0.105 µM | Potency [12] 0.148 µM | Potency [13] 0.132 µM | Potency [14] 0.209 µM | Potency [15] 0.332 µM | Potency [16] 0.833 µM | Potency [17] 0.662 µM

CNC(=O)Nc1ccc(-c2nc(N3CC4CCC(C3)O4)c3cnn(C4CCC5(CC4)OCCO5)c3n2)cc1
active: Potency [1] 0.935 µM | Potency [18] 0.0148 µM | Potency [4] 0.0037 µM | Potency [7] 0.833 µM | Potency [8] 0.0118 µM | Potency [9] 0.0166 µM | Potency [10] 0.0148 µM | Potency [15] 0.0662 µM
